Source: the supplement of paper PMC4466140

Experiments:
Test in all cases: SPOT peptide array binding signal intensity (averaged, normalized) (arbitrary units (background-subtracted, floor 0; scale differs between SH3 domains)); higher = stronger binding of the SH3 domain to the peptide
[1] = biological target: AgAbp1
Protocol: (§1)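 GST-tagged SH3 domains from S. cerevisiae (Sc), A. gossypii (Ag), C. albicans (Ca) and S. pombe (Sp) were incubated at 10 ug/ml overnight at 4 C on cellulose SPOT membranes carrying 292 synthetic 15-mer peptides mined from the S. cerevisiae proteome (cysteines replaced by serines). Binding was detected with anti-GST antibody, HRP secondary and chemiluminescence, quantified with Genespotter, and reported as normalized spot intensities averaged over biological replicates.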

[2] = biological target: AgBbc1
Protocol: as §1

[3] = biological target: AgBem1-D1
Protocol: as §1

[4] = biological target: AgBzz1-D1
Protocol: as §1

[5] = biological target: AgBzz1-D2
Protocol: as §1

[6] = biological target: AgCyk3
Protocol: as §1

[7] = biological target: AgFus1
Protocol: as §1

[8] = biological target: AgHof1
Protocol: as §1

[9] = biological target: AgHse1
Protocol: as §1

[10] = biological target: AgLsb1
Protocol: as §1

[11] = biological target: AgLsb4
Protocol: as §1

[12] = biological target: AgMyo5
Protocol: as §1

[13] = biological target: AgNbp2
Protocol: as §1

[14] = biological target: AgRvs167
Protocol: as §1

[15] = biological target: AgSho1
Protocol: as §1

[16] = biological target: AgSla1-D1-D2
Protocol: as §1

[17] = biological target: AgSla1-D3
Protocol: as §1

[18] = biological target: CaAbp1-D1
Protocol: as §1

[19] = biological target: CaAbp1-D2
Protocol: as §1

[20] = biological target: CaBbc1
Protocol: as §1

[21] = biological target: CaBem1-D1
Protocol: as §1

[22] = biological target: CaBzz1-D1
Protocol: as §1

[23] = biological target: CaBzz1-D2
Protocol: as §1

[24] = biological target: CaCyk3
Protocol: as §1

[25] = biological target: CaFus1
Protocol: as §1

[26] = biological target: CaHof1
Protocol: as §1

[27] = biological target: CaHse1
Protocol: as §1

[28] = biological target: CaLsb1
Protocol: as §1

[29] = biological target: CaLsb4
Protocol: as §1

[30] = biological target: CaMyo5
Protocol: as §1

[31] = biological target: CaNbp2
Protocol: as §1

[32] = biological target: CaRvs167
Protocol: as §1

[33] = biological target: CaRvs167-3
Protocol: as §1

[34] = biological target: CaSho1
Protocol: as §1

[35] = biological target: CaSla1-D1-D2
Protocol: as §1

[36] = biological target: CaSla1-D3
Protocol: as §1

[37] = biological target: ScAbp1
Protocol: as §1

[38] = biological target: ScBbc1
Protocol: as §1

[39] = biological target: ScBem1-D1
Protocol: as §1

[40] = biological target: ScBzz1-D1
Protocol: as §1

[41] = biological target: ScBzz1-D2
Protocol: as §1

[42] = biological target: ScCyk3
Protocol: as §1

[43] = biological target: ScFus1
Protocol: as §1

[44] = biological target: ScHof1
Protocol: as §1

[45] = biological target: ScHse1
Protocol: as §1

[46] = biological target: ScLsb1
Protocol: as §1

[47] = biological target: ScLsb2
Protocol: as §1

[48] = biological target: ScLsb3
Protocol: as §1

[49] = biological target: ScLsb4
Protocol: as §1

[50] = biological target: ScMyo3
Protocol: as §1

[51] = biological target: ScMyo5
Protocol: as §1

[52] = biological target: ScNbp2
Protocol: as §1

[53] = biological target: ScPex13
Protocol: as §1

[54] = biological target: ScRvs167
Protocol: as §1

[55] = biological target: ScSho1
Protocol: as §1

[56] = biological target: ScSla1-D1-D2
Protocol: as §1

[57] = biological target: ScSla1-D3
Protocol: as §1

[58] = biological target: SpAbp1-D1
Protocol: as §1

[59] = biological target: SpBbc1
Protocol: as §1

[60] = biological target: SpBzz1-D1
Protocol: as §1

[61] = biological target: SpBzz1-D2
Protocol: as §1

[62] = biological target: SpCyk3
Protocol: as §1

[63] = biological target: SpHof1
Protocol: as §1

[64] = biological target: SpHof1-2
Protocol: as §1

[65] = biological target: SpHof1-3
Protocol: as §1

[66] = biological target: SpHse1
Protocol: as §1

[67] = biological target: SpLsb1
Protocol: as §1

[68] = biological target: SpLsb4
Protocol: as §1

[69] = biological target: SpMyo1
Protocol: as §1

[70] = biological target: SpNbp2
Protocol: as §1

[71] = biological target: SpPex13
Protocol: as §1

[72] = biological target: SpRvs167
Protocol: as §1

[73] = biological target: SpSla1-D1-D2
Protocol: as §1

[74] = biological target: SpSla1-D3
Protocol: as §1

Binder: KRKRRLPVSEDTNTK
- SPOT peptide array binding signal intensity [1]: 42.5
- SPOT peptide array binding signal intensity [2]: 25
- SPOT peptide array binding signal intensity [3]: 322
- SPOT peptide array binding signal intensity [4]: 26.5
- SPOT peptide array binding signal intensity [5]: 47.5
- SPOT peptide array binding signal intensity [6]: 1
- SPOT peptide array binding signal intensity [7]: 519
- SPOT peptide array binding signal intensity [8]: 87
- SPOT peptide array binding signal intensity [9]: 656
- SPOT peptide array binding signal intensity [10]: 1.5
- SPOT peptide array binding signal intensity [11]: 46.5
- SPOT peptide array binding signal intensity [12]: 1.5
- SPOT peptide array binding signal intensity [13]: 213
- SPOT peptide array binding signal intensity [14]: 3.5
- SPOT peptide array binding signal intensity [15]: 53
- SPOT peptide array binding signal intensity [16]: 25.5
- SPOT peptide array binding signal intensity [17]: 7
- SPOT peptide array binding signal intensity [18]: 514
- SPOT peptide array binding signal intensity [19]: 626
- SPOT peptide array binding signal intensity [20]: 97
- SPOT peptide array binding signal intensity [21]: 3
- SPOT peptide array binding signal intensity [22]: 85
- SPOT peptide array binding signal intensity [23]: 69.8
- SPOT peptide array binding signal intensity [24]: 24
- SPOT peptide array binding signal intensity [25]: 1030
- SPOT peptide array binding signal intensity [26]: 0.5
- SPOT peptide array binding signal intensity [27]: 49
- SPOT peptide array binding signal intensity [28]: 0.75
- SPOT peptide array binding signal intensity [29]: 154
- SPOT peptide array binding signal intensity [30]: 3
- SPOT peptide array binding signal intensity [31]: 255
- SPOT peptide array binding signal intensity [32]: 8.67
- SPOT peptide array binding signal intensity [33]: 9.75
- SPOT peptide array binding signal intensity [34]: 288
- SPOT peptide array binding signal intensity [35]: 8
- SPOT peptide array binding signal intensity [36]: 8.75
- SPOT peptide array binding signal intensity [37]: 30
- SPOT peptide array binding signal intensity [38]: 30
- SPOT peptide array binding signal intensity [39]: 183
- SPOT peptide array binding signal intensity [40]: 15.5
- SPOT peptide array binding signal intensity [41]: 16.5
- SPOT peptide array binding signal intensity [42]: 143
- SPOT peptide array binding signal intensity [43]: 298
- SPOT peptide array binding signal intensity [44]: 3.5
- SPOT peptide array binding signal intensity [45]: 1340
- SPOT peptide array binding signal intensity [46]: 1.5
- SPOT peptide array binding signal intensity [47]: 11
- SPOT peptide array binding signal intensity [48]: 562
- SPOT peptide array binding signal intensity [49]: 16
- SPOT peptide array binding signal intensity [50]: 5.75
- SPOT peptide array binding signal intensity [51]: 6.75
- SPOT peptide array binding signal intensity [52]: 210
- SPOT peptide array binding signal intensity [53]: 0.5
- SPOT peptide array binding signal intensity [54]: 16.3
- SPOT peptide array binding signal intensity [55]: 808
- SPOT peptide array binding signal intensity [56]: 261
- SPOT peptide array binding signal intensity [57]: 103
- SPOT peptide array binding signal intensity [58]: 214
- SPOT peptide array binding signal intensity [59]: 3
- SPOT peptide array binding signal intensity [60]: 40
- SPOT peptide array binding signal intensity [61]: ≤ 0
- SPOT peptide array binding signal intensity [62]: 6.5
- SPOT peptide array binding signal intensity [63]: 150
- SPOT peptide array binding signal intensity [64]: 12
- SPOT peptide array binding signal intensity [65]: 602
- SPOT peptide array binding signal intensity [66]: 391
- SPOT peptide array binding signal intensity [67]: 5.75
- SPOT peptide array binding signal intensity [68]: 268
- SPOT peptide array binding signal intensity [69]: 3.5
- SPOT peptide array binding signal intensity [70]: 331
- SPOT peptide array binding signal intensity [71]: 8.5
- SPOT peptide array binding signal intensity [72]: 2.83
- SPOT peptide array binding signal intensity [73]: ≤ 0
- SPOT peptide array binding signal intensity [74]: 6

Binder: ALKQKKIPPPFKPHL
- SPOT peptide array binding signal intensity [31]: 15.5
- SPOT peptide array binding signal intensity [32]: ≤ 0
- SPOT peptide array binding signal intensity [33]: 4.5
- SPOT peptide array binding signal intensity [34]: ≤ 0
- SPOT peptide array binding signal intensity [35]: ≤ 0
- SPOT peptide array binding signal intensity [36]: 2
- SPOT peptide array binding signal intensity [37]: 29
- SPOT peptide array binding signal intensity [38]: ≤ 0
- SPOT peptide array binding signal intensity [39]: ≤ 0
- SPOT peptide array binding signal intensity [40]: 9
- SPOT peptide array binding signal intensity [41]: 3
- SPOT peptide array binding signal intensity [42]: ≤ 0
- SPOT peptide array binding signal intensity [43]: ≤ 0
- SPOT peptide array binding signal intensity [44]: 1
- SPOT peptide array binding signal intensity [45]: 74
- SPOT peptide array binding signal intensity [46]: ≤ 0
- SPOT peptide array binding signal intensity [47]: ≤ 0
- SPOT peptide array binding signal intensity [48]: ≤ 0
- SPOT peptide array binding signal intensity [49]: ≤ 0
- SPOT peptide array binding signal intensity [50]: ≤ 0
- SPOT peptide array binding signal intensity [51]: 1
- SPOT peptide array binding signal intensity [52]: ≤ 0
- SPOT peptide array binding signal intensity [53]: ≤ 0
- SPOT peptide array binding signal intensity [54]: ≤ 0
- SPOT peptide array binding signal intensity [55]: ≤ 0
- SPOT peptide array binding signal intensity [56]: ≤ 0
- SPOT peptide array binding signal intensity [57]: 8
- SPOT peptide array binding signal intensity [58]: 20.5
- SPOT peptide array binding signal intensity [59]: ≤ 0
- SPOT peptide array binding signal intensity [60]: 288
- SPOT peptide array binding signal intensity [61]: ≤ 0
- SPOT peptide array binding signal intensity [62]: ≤ 0
- SPOT peptide array binding signal intensity [63]: ≤ 0
- SPOT peptide array binding signal intensity [64]: ≤ 0
- SPOT peptide array binding signal intensity [65]: 39.5
- SPOT peptide array binding signal intensity [66]: 23
- SPOT peptide array binding signal intensity [67]: ≤ 0
- SPOT peptide array binding signal intensity [68]: ≤ 0
- SPOT peptide array binding signal intensity [69]: ≤ 0
- SPOT peptide array binding signal intensity [70]: ≤ 0
- SPOT peptide array binding signal intensity [71]: ≤ 0
- SPOT peptide array binding signal intensity [72]: ≤ 0
- SPOT peptide array binding signal intensity [73]: ≤ 0
- SPOT peptide array binding signal intensity [74]: ≤ 0
